Laboratory results reported in PubChem BioAssay (Tox21).
Inconclusive results are not listed. Calls of active or inactive are those of the source. The call rests on the fitted dose curve; in most records, active means well fitted cell-killing curve with a large enough effect in the repeat runs; inconclusive means weak or mixed curves, or effect the other way; inactive means flat fitted curve, though single readings scatter.

assay: qHTS RealTime-Glo MT Cell Viability Assay in HepG2 cells - 40 hour (AID 1224870); details: RealTime-Glo luminescence; series mostly up to 76.8 µM; further: nearly all actives have a fitted effect of over 50% in size
From the text: National Center for Advancing Translational Sciences [NCATS]
NIH Chemical Genomics Center [NCGC]
U.S. Environmental Protection Agency [EPA]
National Institutes of Environmental Health Sciences [NIEHS]
National Toxicology Program [NTP]
U.S. Food and Drug Administration [FDA]
Measure of cell viability is critical in the cell-base assay. Analysis of cell viability is necessary for the characterization of cell responses to cytotoxic drugs and environmental stress. A RealTime-Glo MT Cell Viability Assay to monitor cell viability in real time of continues cell culture during 40 hours of compound treatment was used to screen Tox21 10K library compounds in HepG2 cells. The RealTime-Glo MT Cell Viability Assay is a nonlytic, homogeneous, bioluminescent method to measure cell viability in real time using a simple, plate-based method. The assay involves adding NanoLuc luciferase and a cell-permeant prosubstrate to cells in culture. Viable cells reduce the proprietary prosubstrate to generate a substrate for NanoLuc luciferase. This substrate diffuses from cells into the surrounding culture medium, where it is rapidly used by the NanoLuc Enzyme to produce a luminescent signal. The signal correlates with the number of viable cells, making the assay well suited for cytotoxicity studies.
Tox21 Assay Protocol Summary:
The mixture of HepG2 cell suspension and reagents were dispensed at 600cells/6 ul/well in 1536-well tissue culture treated black solid bottom plates using a Multidrop dispenser. After the assay plates were incubated at a 37 C/5% CO2 incubator for 5 hours, 23 nL of compounds dissolved in DMSO, positive and negative controls was transferred to the assay plate by a pintool work station. The plates were incubated at 37 C for 40 hours. The luminescence intensity were measured at 0h, 8h, 16h, 24h, 32h and 40h time points using ViewLux plate reader during compound treatment.

Row | Structure (SMILES) | outcome
1 | C[C@]12CC[C@@H]3c4ccc(O)cc4C[C@@H](CCCCCCCCCS(=O)CCCC(F)(F)C(F)(F)F)[C@H]3[C@@H]1CC[C@@H]2O (stereo not given in full) | inactive
2 | N[C@@H](Cc1c[nH]c2ccc(O)cc12)C(=O)O | inactive
3 | C[C@]12CC[C@@H]3c4ccc(O)cc4CC[C@H]3[C@@H]1CCC2=O | inactive
4 | O=C(O)Cc1cccc2ccccc12 | inactive
5 | OCCCc1ccccc1 | inactive
6 | CCN(CC)CCOC(=O)c1ccc(N)cc1 | inactive
7 | CCCCCCCCOc1ccc(C(=O)c2ccccc2)c(O)c1 | inactive
8 | CN(C)Cc1cc(CN(C)C)c(O)c(CN(C)C)c1 | inactive
9 | Cn1cnc2c1c(=O)[nH]c(=O)n2C | inactive
10 | COC(=O)c1ccc(C=O)cc1 | inactive
11 | CC(=O)c1ccc(S(=O)(=O)NC(=O)NC2CCCCC2)cc1 | inactive
12 | COC1=CC(=O)C[C@@H](C)[C@]12Oc1c(Cl)c(OC)cc(OC)c1C2=O | inactive
13 | Cc1c(N(C)C)c(=O)n(-c2ccccc2)n1C | inactive
14 | N[C@@H](Cc1c[nH]c2ccccc12)C(=O)O | inactive
15 | O=C(OCc1ccccc1)c1ccccc1 | inactive
16 | CCCCCCCCCCCCCC(=O)OC(C)C | inactive
17 | NC(=O)N1c2ccccc2C=Cc2ccccc21 | inactive
18 | CCCCCCCCCCCCCCCCCC(=O)OCC(O)CO (stereo not given) | inactive
19 | OC[C@@H](O)[C@@H](O)[C@H](O)[C@H](O)CO | inactive
20 | COCC(C)N (stereo not given) | inactive

Row | Structure (SMILES) | outcome
21 | CCCCNC(=O)NS(=O)(=O)c1ccc(N)cc1 | inactive
22 | C#C[C@]1(O)CC[C@H]2[C@@H]3CCc4cc(O)ccc4[C@H]3CC[C@@]21C | inactive
23 | CCOC(=O)C(C)(C)Oc1ccc(Cl)cc1 | inactive
24 | CCCCOCCOCCSC#N | inactive
25 | CCc1cc(C(N)=S)ccn1 | inactive
26 | CC(C)(C)CC(C)(C)c1ccc(O)c(-n2nc3ccccc3n2)c1 | inactive
27 | NC(=O)c1ccc([N+](=O)[O-])cc1Cl | inactive
28 | CCn1cc(C(=O)O)c(=O)c2ccc(C)nc21 | inactive
29 | O=c1c(-c2ccc(O)cc2)coc2cc(O)cc(O)c12 | inactive
30 | CC(=O)OC/C=C(C)/C=C/C=C(C)/C=C/C1=C(C)CCCC1(C)C | inactive
31 | CC(=O)Oc1ccccc1C(=O)O | inactive
32 | CCCCOCCOCCOC(C)=O | inactive
33 | O=c1cc[nH]c(=O)[nH]1 | inactive
34 | CCCCOC(=O)CCCCCCCCC(=O)OCCCC | inactive
35 | CC(C)(C)NCC(O)c1ccc(O)c(CO)c1 (stereo not given) | inactive
36 | NC(=O)OCC(COC(N)=O)c1ccccc1 | inactive
37 | CC(C)CC(C)CC(O)CC(C)C (stereo not given) | inactive
38 | C=CC(=O)NC(C)(C)CS(=O)(=O)O | inactive
39 | Cc1c(N(C)CS(=O)(=O)O)c(=O)n(-c2ccccc2)n1C | inactive
40 | O=C1OC(c2ccc(O)cc2)(c2ccc(O)cc2)c2ccccc21 | inactive
